Assay results from ChEMBL document CHEMBL3433997, “St. Jude Leishmania screening dataset” (2016).

Target: Glucose transporter (Leishmania mexicana) (UniProt O61059)
Experiment: ST_JUDE_LEISH: Cytotoxicity at 2uM final concentration against transgenic Leishmania Mexicana promastigotes LmGT2 that are glucose transport deficient and complemented with the L. Mexicana glucose transporter 2. Activity is measured by DNA content using SYBR green in vitro
Type: functional

SMILES | inhibition [%]
O=C(N[C@H]1CCN(Cc2ccc(OC3CCN(Cc4ccccc4)CC3)c(Br)c2)C1)c1ccc(Cl)c(Cl)c1 | 0.77
CCOC(=O)c1ccc(NC(=O)NCCCC2CCCN(CCCCCNC(=O)/C=C/c3ccc(Cl)c(Cl)c3)C2)cc1 (centres undefined) | 0.52
COc1cc2c(cc1C(F)(F)F)N(C(=O)Nc1cc(F)cc(-c3cccnn3)c1)CC2 | 2.7
CCCc1cc(NCC)nc(Nc2ccc(F)cc2)n1 | 3.2
COc1ccc2nc3cc(Cl)ccc3c(NCCCCN)c2c1 | 0.04
COc1ccc2c(=NN=CC=Cc3ccccc3)cc(C)[nH]c2c1 | 3.21
CC(=O)Nc1ccc(S(=O)(=O)N2CCN(c3nc(NC4CCCC4)c4ccccc4n3)CC2)cc1 | 2.94
C=CCOC(=O)N1CCC(CNCc2cccc(-c3ccc(-c4nc5cccc(C)c5[nH]4)s3)c2)C1 (centres undefined) | -0.89
CN1CCC(NCc2cccc(-c3cccc(-c4nc5cc(C(F)(F)F)ccc5[nH]4)c3)c2)CC1 | 1.42
Cc1c(C)c2c(c(C)c1O)CC[C@@](C)(C(=O)N1CCC(CCN3CCC(c4c[nH]c5ccccc45)CC3)CC1)O2 | 4.66
COc1cc2nc(NCCCO)nc(Nc3ccc(Oc4ccccc4)cc3)c2cc1OC | 4.69
O=C(Nc1cccc(-c2cccc(-c3nc4cc(C(F)(F)F)ccc4[nH]3)c2)c1)c1ccncc1 | 2.56
COc1ccc2nccc(N(C)CC3(O)CCC(NCc4cc5c(cn4)OCCO5)CC3)c2n1 (centres undefined) | 1.71
CCN1CCC(NCc2ccc(-c3ccc(Cl)cc3)cc2)CC1 | 7.91
c1cncc(CCNCc2ccc(-c3cccc(-c4nc5ccccc5[nH]4)c3)cc2)c1 | -0.38
CC(CN(C)C)C(=O)Nc1cccc(-c2ccc(-c3nc4cc(C(F)(F)F)ccc4[nH]3)cc2)c1 (centres undefined) | 4.86
Cc1cc(OCc2ccccc2)c(OCc2ccccc2)cc1C(O)CN(C)Cc1ccccc1 (centres undefined) | -0.1
COc1ccccc1N1CCN(C(C(=O)NCc2ccc(C)cc2)c2ccc(C)cc2)CC1 (centres undefined) | -2.75
CN(C)CCCN(C)c1cccc2c1nc(-c1cccnc1)n2CCNCc1ccccc1 | 1.45
CCOc1cc(C(=O)NC2CC(C)(C)N(C)C(C)(C)C2)ccc1-c1nc2cc(Cl)c(Cl)cc2[nH]1 | 7.12

SMILES | inhibition [%]
CC(CN(C)C)C(=O)Nc1cccc(-c2ccc(-c3nc4ccccc4[nH]3)cc2)c1 (centres undefined) | 7.36
FC(F)(F)c1ccc2nccc(NCc3ccccc3)c2c1 | 1.41
CCN(CC)C(=O)C1CCN(C(C(=O)N2CCN(CC(=O)N3CCCC3)CC2)c2cc3ccccc3o2)CC1 (centres undefined) | 1.61
O=C(NC1CC1)c1ccc(N2CCC(Cc3ccccc3)CC2)c([N+](=O)[O-])c1 | 3.45
CCCOc1ccc(-c2nonc2NC(=O)c2cccc(OC)c2)cc1OCCC | 10.5
FC(F)(F)c1cccc(Nc2nc(-n3ccnc3)nc(-n3ccnc3)n2)c1 | 1.05
COc1ccc2nccc(N3CCC(SCCNCc4ccc5c(n4)NC(=O)CS5)C3)c2n1 (centres undefined) | 0.51
CCN(CCCN1CCCCC1)c1cc(C)nc(Nc2cc(Cl)ccc2C)n1 | 1.67
CCc1cc(NC2CCN(C)CC2)nc(Nc2cccc(OC)c2)n1 | 6.53
Cc1nnc2c(N(C(=O)NCCc3ccccc3)C(=O)NCCc3ccccc3)cc3cc(Cl)ccc3n12 | 8.99
CN1CCC(NCc2cccc(-c3ccc(S(=O)(=O)NCCc4ccccn4)c(F)c3)c2)CC1 | 0.94
CC(Cc1ccc(NC(=O)c2ccc(NCCc3ccccc3)cc2)cc1)NCCc1cccc(Cl)c1 (centres undefined) | -1.31
NCC1CCCN1Cc1ccc(-c2cccc(-c3nc4cc(C(F)(F)F)ccc4[nH]3)c2)cc1 (centres undefined) | 3.17
CCOc1ccc(-c2nonc2NC(=O)c2cccs2)cc1OCC | -0.56
OC(CNCCc1ccccc1)Cn1c2ccc(Cl)cc2c2cc(Cl)ccc21 (centres undefined) | -2.27
CCn1cnc2c(Nc3cccc([N+](=O)[O-])c3)nc(N3CCC(N4CCCCC4)CC3)nc21 | -0.24
CCNc1nc(OCC(F)(F)F)nc(N(c2ccccc2)c2ccccc2)n1 | 1.04
N#Cc1cccc(Nc2ncc3c(-c4cccc(NC(=O)Cc5cccc(Cl)c5)c4)c[nH]c3n2)c1 | 0.18
COc1cc(Nc2ccnc3cc(-c4ccncc4)ccc23)cc(OC)c1OC | 9.21
